This note sets out measurements from PubChem BioAssay.

Active and inactive are the calls of the source.

The test system of experiment [1] is Human papillomavirus type 1a protein E7 (residues 44-93). Briefly: HPV1a E7 fragment binders on microarrays, primary screen, biochemical, small-molecule microarray, residues 44-93, 635 nm fluorescence (AID 1108).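 Further: E7 fragment applied at 1 µg/mL in TBST for 1 h at 4 C; score combines spot fluorescence with its signal to noise ratio.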 The settings on record: small-molecule microarray binding, fluorescence 635 nm; higher = more signal.
Experiment [2] in a line: modulators of HCV replicon luciferase signal, primary screen, HCV replication inhibitor project, Huh7 cells, luciferase reporter (AID 1109).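 Further: huh7 hepatoma cells harbouring a luciferase neomycin HCV replicon reporter; luciferase luminescence as measure of HCV replicon replication; test concentration not given here.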 The settings on record: 48 h, higher = more signal. (A replicon is a self-replicating genome or part of one, used to study replication in cells.)
For experiment [3], the target named is Left-right determination factor 2 (Homo sapiens) (UniProt O00292). Briefly: LEFTY2 binders on small-molecule microarrays, primary screen, biochemical, small-molecule microarray, 635 nm fluorescence scan (AID 1110). The settings on record: LEFTY2 binding, higher = more signal.
Experiment [4] deals with Calmodulin-1 (Homo sapiens) (UniProt P0DP23). Briefly: CALM1 binders on microarrays, EGTA buffer, profiling panel, biochemical, small-molecule microarray, Cy5-labelled CALM1 (AID 1111).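 Further: labelled calmodulin applied in Tris saline Tween buffer holding calcium plus EGTA and DTT.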 The settings on record: Cy5-CALM1 binding fluorescence, higher = more signal.
The target is the same in experiment [5]. Briefly: calcium-bound CALM1 binders on microarrays, profiling panel, artefact control for SMM control-protein annotation, biochemical, small-molecule microarray, Cy5-labelled CALM1, plus calcium (AID 1112).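 Further: score merges spot fluorescence with signal to noise from triplicate slides.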 The settings on record: Cy5-CALM1 binding fluorescence, higher = more signal.
Experiment [6] is described as follows: small-molecule microarray binders of probe aWnt5a, primary screen, biochemical, biotinylated probe, 635/667 nm fluorescence (AID 1113).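 Further: score merges 667 nm fluorescence intensity with signal-to-noise per printed feature.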 The settings on record: higher = more signal.
A short description of experiment [7]: small-molecule microarray binders of probe aShh, primary screen, biochemical, biotinylated probe, 635/667 nm fluorescence (AID 1114).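 Further: probe is biotin-labelled aShh protein from a stem cell growth factor screen; measures binding of labelled protein to compounds printed on the slide; score merges feature fluorescence at 667 nm with signal-to-noise.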 The settings on record: higher = more signal.
Experiment [8] can be described thus: small-molecule microarray binders of probe aNog, primary screen, biochemical, biotinylated probe, 635/667 nm fluorescence (AID 1115).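 Further: probe is biotinylated aNog protein used at 0.15 µg/mL for 1 h at 4 C; z-score combines 667 nm fluorescence of each spot with its signal to noise.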 The settings on record: higher = more signal.
Experiment [9] deals with Torsin-1A-interacting protein 1 (Homo sapiens) (UniProt Q5JTV8). As to the kind of experiment: LAP1 binders from COS7 cell lysate, primary screen, small-molecule microarray, 635/667 nm fluorescence (AID 1116). The settings on record: COS7-hLAP1 lysate binding, 635 nm fluorescence, higher = more signal.
The target of experiment [10] is Alpha-bungarotoxin (Bungarus multicinctus) (UniProt P60615). Briefly: alpha-bungarotoxin binders on microarray, profiling panel, artefact control for SMM control protein annotation, biochemical, small-molecule microarray, Alexa647 label, 635/667 nm fluorescence (AID 1117). The settings on record: alpha-BTX-A647 binding fluorescence, higher = more signal.
For another experiment, the target named is Albumin (Bos taurus) (UniProt P02769). Briefly: bovine serum albumin binders on microarray, profiling panel, artefact control for SMM control protein annotation, biochemical, small-molecule microarray, Alexa647 label, 635/667 nm fluorescence (AID 1118).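 Further: score merges 667 nm emission intensity and signal-to-noise per printed compound spot.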 The settings on record: BSA-A647 binding, fluorescence 635 nm, higher = more signal.
Experiment [11] in a line: small-molecule microarray binders of probe aXIP, primary screen, biochemical, NeuroSMM set, 635/667 nm fluorescence (AID 1119).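 Further: probe is the protein aXip251-270 applied at 1 µg/mL to compound-printed slides; binding of probe to printed compounds measured as 667 nm fluorescence plus signal to noise.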 The settings on record: higher = more signal, called active from +8 up or from −8 down.
A short description of experiment [12]: small-molecule binders of probe aNOTCH3, primary screen, biochemical, small-molecule microarray, 635/667 nm fluorescence (AID 1120).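 Further: probe is a biotin-tagged antibody raised against NOTCH3 rather than NOTCH3 protein; score merges spot fluorescence near 667 nm with spot signal to noise.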 The settings on record: higher = more signal.
A short description of experiment [13]: small-molecule binders of probe aNOTCH2, primary screen, biochemical, small-molecule microarray, 635/667 nm fluorescence (AID 1121).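 Further: score merges feature fluorescence read at 667 nm with its signal to noise.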 The settings on record: higher = more signal.
Experiment [14] concerns the target Carbonic anhydrase 2 (Homo sapiens) (UniProt P00918). Briefly: CAII small-molecule binders, profiling panel, biochemical, small-molecule microarray, Alexa647-labelled CAII (AID 1122). The settings on record: CAII-A647 binding fluorescence, higher = more signal.
A short description of experiment [15]: COS7 lysate on small-molecule microarray, probe aHis, 635 nm (AID 1123).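 Further: z-score combines 667nm fluorescence intensity with signal-to-noise per printed compound spot.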 The settings on record: COS7 cell lysate, fluorescence, higher = more signal.
The nature of experiment [16]: compound binding in COS7 lysate, probe aLAP1, primary screen, cell lysate, small-molecule microarray (AID 1124).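 Further: lysate comes from COS7 cells expressing LAP1 and is applied at 0.3 µg/mL; score merges spot fluorescence near 667 nm with signal-to-noise over triplicate slides.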 The settings on record: probe aLAP1, fluorescence, higher = more signal.
In the next experiment the test system is Sam68 (KHDRBS1). Briefly: Sam68 small-molecule binders, primary screen, biochemical, small-molecule microarray, 635 nm fluorescence (AID 1125).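 Further: score merges 667 nm channel intensity with signal to noise over triplicate slides.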 The settings on record: small-molecule microarray binding, higher = more signal.
Experiment [17] deals with Chordin-like protein 2 (CHRDL2). Briefly: CHRDL2 small-molecule binders, primary screen, biochemical, small-molecule microarray, 635 nm fluorescence (AID 1126).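 Further: printed compound slides probed with Chrdl2 protein at 4 µg/mL for 1 h at 4 C; score merges 667 nm emission intensity with signal to noise over three replicate slides.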 The settings on record: small-molecule microarray binding, fluorescence 635 nm; higher = more signal.
In experiment [18] the target is Concanavalin-A (Canavalia ensiformis) (UniProt P02866). As to the kind of experiment: ConA small-molecule binders, primary screen, artefact control for SMM control protein annotation, biochemical, small-molecule microarray, Alexa647 label, 635 nm (AID 1127).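 Further: z combines 667 nm emission intensity with signal-to-noise across three replicate slides.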 The settings on record: ConA-A647 binding fluorescence, higher = more signal.
Chain of Concanavalin-A (Canavalia ensiformis) (P02866 whole entry, looked up): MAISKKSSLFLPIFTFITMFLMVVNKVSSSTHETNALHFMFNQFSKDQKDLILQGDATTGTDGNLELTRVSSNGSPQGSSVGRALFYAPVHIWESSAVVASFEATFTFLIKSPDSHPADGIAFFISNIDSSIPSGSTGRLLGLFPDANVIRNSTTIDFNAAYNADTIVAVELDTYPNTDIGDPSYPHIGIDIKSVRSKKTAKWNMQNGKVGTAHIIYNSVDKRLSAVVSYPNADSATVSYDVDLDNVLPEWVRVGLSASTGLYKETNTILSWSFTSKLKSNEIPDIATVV

Chain of Alpha-bungarotoxin (Bungarus multicinctus) (P60615 whole entry, looked up): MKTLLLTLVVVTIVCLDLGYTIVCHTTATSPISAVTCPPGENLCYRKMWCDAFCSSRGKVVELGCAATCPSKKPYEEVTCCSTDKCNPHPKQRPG
Chain of Left-right determination factor 2 (Homo sapiens) (O00292 whole entry, looked up): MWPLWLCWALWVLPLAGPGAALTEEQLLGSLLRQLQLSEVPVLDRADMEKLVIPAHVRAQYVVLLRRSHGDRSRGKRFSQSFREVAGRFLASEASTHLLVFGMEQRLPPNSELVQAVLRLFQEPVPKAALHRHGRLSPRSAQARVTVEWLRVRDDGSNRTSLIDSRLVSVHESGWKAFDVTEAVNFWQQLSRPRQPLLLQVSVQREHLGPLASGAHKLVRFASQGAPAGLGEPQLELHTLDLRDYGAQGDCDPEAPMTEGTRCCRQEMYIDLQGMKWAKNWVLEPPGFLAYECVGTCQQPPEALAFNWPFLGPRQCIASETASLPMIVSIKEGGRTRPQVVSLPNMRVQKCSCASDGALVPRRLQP
Chain of Albumin (Bos taurus) (P02769 whole entry, looked up): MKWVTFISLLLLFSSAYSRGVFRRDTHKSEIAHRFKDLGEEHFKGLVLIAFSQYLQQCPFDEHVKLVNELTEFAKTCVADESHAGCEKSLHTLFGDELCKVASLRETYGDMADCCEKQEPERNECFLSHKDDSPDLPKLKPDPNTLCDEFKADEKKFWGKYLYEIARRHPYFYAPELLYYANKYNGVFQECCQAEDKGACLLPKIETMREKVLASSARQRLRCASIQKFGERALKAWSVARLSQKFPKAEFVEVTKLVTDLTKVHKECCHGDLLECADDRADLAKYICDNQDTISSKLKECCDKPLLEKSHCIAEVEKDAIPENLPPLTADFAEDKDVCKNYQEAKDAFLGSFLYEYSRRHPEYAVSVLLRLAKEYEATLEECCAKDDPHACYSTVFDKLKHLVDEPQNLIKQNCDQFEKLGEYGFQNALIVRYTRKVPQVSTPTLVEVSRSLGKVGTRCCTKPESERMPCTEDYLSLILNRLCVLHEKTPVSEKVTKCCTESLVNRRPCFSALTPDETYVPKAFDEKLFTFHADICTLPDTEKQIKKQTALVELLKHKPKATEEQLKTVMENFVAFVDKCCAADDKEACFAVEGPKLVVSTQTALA
Chain of Torsin-1A-interacting protein 1 (Homo sapiens) (Q5JTV8 whole entry, looked up): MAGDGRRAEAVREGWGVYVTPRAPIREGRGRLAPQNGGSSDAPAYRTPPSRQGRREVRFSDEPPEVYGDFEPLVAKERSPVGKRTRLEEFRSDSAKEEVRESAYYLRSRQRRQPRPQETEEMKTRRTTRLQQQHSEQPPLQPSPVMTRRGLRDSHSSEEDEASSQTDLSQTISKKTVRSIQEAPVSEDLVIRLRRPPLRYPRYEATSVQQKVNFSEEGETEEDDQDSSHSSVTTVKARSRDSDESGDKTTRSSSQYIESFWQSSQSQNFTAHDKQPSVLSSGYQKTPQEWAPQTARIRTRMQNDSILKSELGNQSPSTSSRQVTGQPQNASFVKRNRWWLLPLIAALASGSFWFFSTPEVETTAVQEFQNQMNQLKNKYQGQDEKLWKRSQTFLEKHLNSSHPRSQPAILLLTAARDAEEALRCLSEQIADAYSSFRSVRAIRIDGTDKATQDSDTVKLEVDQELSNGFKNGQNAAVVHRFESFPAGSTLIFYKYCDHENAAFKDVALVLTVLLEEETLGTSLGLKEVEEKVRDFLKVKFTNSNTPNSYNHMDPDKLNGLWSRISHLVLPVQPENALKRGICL

Take `COCCOC(=O)N1C(=O)[C@@]2(c3ccccc31)[C@H](c1ccc(OCCO)cc1)N1[C@H](c3ccccc3)[C@H](c3ccccc3)OC(=O)[C@H]1[C@@H]2C(=O)N1CCc2cc(OC)c(OC)cc2C1`: the composite z-score in experiment [1] was 1.16; in experiment [3] it was 1.03; in [4], 1.2; in experiment [5] it was 0.0721; in experiment [6], -0.001; in experiment [7], 0.0141. Besides, the composite z-score in experiment [8] was 0.603; in [9] it was 0.977; in experiment [10] it was 2.23; in the experiment with Albumin (Bos taurus) it was 0.642; in [12] it was 0.273; in experiment [13], -0.0021. Moreover, the composite z-score is 0.641 in experiment [14]; 2.4 in experiment [15]; 1.43 in experiment [16]; 1.28 in the experiment on Sam68 (KHDRBS1); 0.584 in experiment [17]; 1.16 in [18]. In addition, in experiment [2], the z-score is -2.15. Further, in experiment [11], the composite Z-score is 0.158 (inactive).
As to `COc1cc(CO)cc(I)c1O[C@H]1C=C(C(=O)NCCO)C[C@@H](NC[C@@H]2CCCO2)[C@@H]1O`, the composite z-score in experiment [1] was 1.33; in experiment [3] it was 0.187; in experiment [4], -0.0113; in [5], -0.732; in experiment [6], -0.096; in experiment [7], -0.304. Besides, the composite z-score in experiment [8] was -0.267; in [9] it was 1.13; in experiment [10], 0.693; with Albumin (Bos taurus), 0.0917; in experiment [12], 0.105; in experiment [13] it was -0.14. The composite z-score was -0.0877 in experiment [14]; -0.0856 in experiment [15]; 0.696 in experiment [16]; 1.16 in the experiment on Sam68 (KHDRBS1); 0.0292 in experiment [17]; 0.0446 in experiment [18]. Moreover, the z-score in experiment [2] was -0.695. Further, in experiment [11], the composite Z-score was -0.791 (inactive).
As to `O=C(O)[C@@]1(CCS(=O)(=O)c2ccccc2)N=C(c2ccc(OCCCO)cc2)O[C@H]1c1ccccc1`, the composite z-score in experiment [1] was 1.32; in [3] it was -0.665; in [4] it was 2.47; in [5], 0.967; in experiment [6] it was -0.0084; in [7], 0.0639. Moreover, the composite z-score is 1.1 in [8]; 1.08 in [9]; 0.524 in experiment [10]; 0.978 in the experiment with Albumin (Bos taurus); 0.156 in [12]; -0.0331 in experiment [13]. In addition, the composite z-score in [14] was 0.864; in [15], 2.21; in experiment [16], -0.334; in the experiment on Sam68 (KHDRBS1) it was 1.2; in experiment [17], -0.765; in experiment [18], 0.766. For the same molecule, in experiment [2], the z-score is -0.124. Besides, the composite Z-score in experiment [11] is -0.83 (inactive).
On to `CC(C)CNC(=O)[C@@]1(Cc2ccccc2I)c2ccccc2C(=O)N(Cc2ccccc2C(F)(F)F)[C@H]1c1ccc(CO)cc1`, for which the composite z-score in experiment [1] is 0.476; in experiment [3] it was -1.3; in [4] it was -0.512; in experiment [5], -0.157; in experiment [6], -0.176; in [7], 1.98. The composite z-score in experiment [8] was 0.978; in [9], 0.146; in experiment [10], -0.124; with Albumin (Bos taurus), 0.212; in experiment [12], -0.234; in experiment [13] it was 0.0344. The composite z-score was 0.417 in experiment [14]; 0.959 in [15]; 0.393 in experiment [16]; 0.432 with Sam68 (KHDRBS1); -0.731 in experiment [17]; -0.0801 in experiment [18]. The molecule also returned a z-score in experiment [2] of -0.908. Also, the composite Z-score in [11] is 0.117 (inactive).
Regarding `COc1ccc([Si](C)(C)[C@H]2[C@H](CCO)O[C@@]3(C(=O)N(Cc4ccccc4)c4ccc(N5CCCCC5=O)cc43)[C@@H]2C)cc1`, the composite z-score in [1] was 0.668; in experiment [3], -0.161; in experiment [4], 0.674; in experiment [5], 0.167; in experiment [6], -0.0685; in [7], -0.156. Further, the composite z-score was -0.135 in [8]; 0.652 in [9]; 0.883 in experiment [10]; 0.78 in the experiment with Albumin (Bos taurus); -0.0918 in experiment [12]; -0.133 in experiment [13]. The composite z-score in experiment [14] was 0.342; in experiment [15], 0.376; in experiment [16], 0.237; with Sam68 (KHDRBS1), 0.965; in experiment [17], 0.207; in [18], 0.905. Also, the z-score in experiment [2] was -5.03. Moreover, in experiment [11], the composite Z-score is 0.388 (inactive).
